Consider 5 compounds from PubChem BioAssay (EPA / NIEHS).

One may read the AC50 as the concentration at which the activity in the assay is half-maximal.

Records with an inconclusive call do not appear. The source made the active and inactive calls. Rule for the calls, unless noted: active = hit-call score of the fitted dose curve at least 0.9, where 1 is the maximum; inactive = score below 0.9.

The target in assay [1] is Retinoic acid receptor RXR-alpha (Homo sapiens) (UniProt P19793). In words: OT_NURR1_NURR1RXRa_1440: Odyssey Thera (OT) 24-hour HEK293T Protein Complementation Assay for Nurr1/retinoid X receptor (RXR) (AID 2283386; active = hit-call score of the fitted dose curve at least 0.9, where 1 is the maximum). The gist of the method:
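Gain in fluorescence, fitted relative to DMSO, reflects Nurr1–RXRα association in HEK293T cells after 24 h dosing. Bait and prey are each linked to a reporter-protein fragment that reassembles on interaction.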

The target of assay [2] is Peroxisome proliferator-activated receptor gamma (Homo sapiens) (UniProt P37231). In words: OT_PPARg_PPARgSRC1_0480: Odyssey Thera (OT) 8-hour Protein-Complementation Assay for Peroxisome Proliferator-activated Receptor Gamma / SRC-1 Co-activator (AID 2283387; active = hit-call score of the fitted dose curve at least 0.9, where 1 is the maximum;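 note: nuclear to cytoplasmic split Venus YFP fluorescence ratio reporting PPARg SRC-1 interaction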). The gist of the method: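 Protein-fragment complementation of split Venus YFP reports PPARg/SRC-1 interaction in HEK293T (transfected 48 h before treatment), exposed 8 h. Readout: N/C fluorescence ratio at 488 nm from imaging, Draq5 for segmentation, positive fit relative to DMSO.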

Read-out in assay [3]: Fatty acid synthase (Homo sapiens) (UniProt P49327)
As to the kind of experiment: LTEA_HepaRG_FASN: Life Technologies and Expression Analysis (LTEA) Assay for Fatty Acid Synthase (FASN) using HepaRG (AID 2283448).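 For AC50: differentiated human HepaRG liver cells in serum-free induction medium.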 Particulars: mRNA level, 48 h; actives raise or lower the signal. The gist of the method:
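FASN transcript measured by TaqMan qRT-PCR, normalised to three housekeeping genes, after 48 h chemical exposure of HepaRG cells. Eight-point half-log series from 100 uM in 0.5% DMSO, duplicates; gain or loss fitted against vehicle.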

Read-out in assay [4]: Cyclin Dependent Kinase Inhibitor 1A (CDKN1A), CDKN1A (gene 1026)
As to the kind of experiment: LTEA_HepaRG_CDKN1A: Life Technologies and Expression Analysis (LTEA) Assay for Cyclin Dependent Kinase Inhibitor 1A (CDKN1A) using HepaRG (AID 2283450). Particulars: mRNA level, 48 h; actives raise or lower the signal. In a few lines: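 Gain or loss of CDKN1A transcript is scored by bidirectional fitting against 0.5% DMSO vehicle. Human HepaRG cultures receive chemicals for 48 h across an 8-point series peaking at 100 uM; expression comes from qRT-PCR.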

Read-out in assay [5]: Cyclin D1 (CCND1), CCND1 (gene 595)
As to the kind of experiment: LTEA_HepaRG_CCND1: Life Technologies and Expression Analysis (LTEA) Assay for Cyclin D1 (CCND1) using HepaRG (AID 2283451).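 For AC50: differentiated human HepaRG liver cells in serum-free induction medium; TaqMan qRT-PCR transcript level normalised to ACTB GAPDH and POLR2A housekeeping genes.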 Conditions: mRNA level, 48 h; actives raise or lower the signal. In a few lines:
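Expression change is measured by qRT-PCR in HepaRG cells after 48 h treatment across eight concentrations topping at 100 uM, with duplicate wells and DMSO (0.5%) serving as baseline for bidirectional fitting.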

Read-out in assay [6]: catalase (CAT), CAT (gene 847)
In words: LTEA_HepaRG_CAT: Life Technologies and Expression Analysis (LTEA) Assay for catalase (CAT) using HepaRG (AID 2283452).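 For AC50: TaqMan qRT-PCR signal normalized to ACTB GAPDH and POLR2A housekeeping genes.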 Particulars: mRNA level, 48 h; actives raise or lower the signal. The gist of the method: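 HepaRG cells in serum-free induction medium, 0.5% DMSO vehicle, exposed 48 h in duplicate over 8 half-log concentrations from 100 uM. CAT mRNA measured by qRT-PCR, normalized to ACTB, GAPDH, POLR2A; bidirectional fit versus DMSO.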

Read-out in assay [7]: flavin-containing dimethylaniline monooxygenases 3 (FMO3), FMO3 (gene 2328)
As to the kind of experiment: LTEA_HepaRG_FMO3: Life Technologies and Expression Analysis (LTEA) Assay for flavin-containing dimethylaniline monooxygenases 3 (FMO3) using HepaRG (AID 2283453).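 For AC50: differentiated human HepaRG liver cells in serum-free induction medium; FMO3 transcript by TaqMan qRT-PCR normalized to ACTB GAPDH and POLR2A.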 Conditions: mRNA level, 48 h; actives raise or lower the signal. The gist of the method:
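FMO3 transcript quantified by TaqMan qRT-PCR against three housekeeping genes after 48 h chemical exposure of HepaRG cells. Eight-point half-log series, top 100 uM, 0.5% DMSO vehicle; phenobarbital 1mM induction control; up- or down-regulation fitted.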

Assay [8] concerns the target Retinoic acid receptor RXR-alpha (Homo sapiens) (UniProt P19793). In words: OT_NURR1_NURR1RXRa_0480: Odyssey Thera (OT) 8-hour HEK293T Protein Complementation Assay for Nurr1/retinoid X receptor (RXR) (AID 2283385; active = hit-call score of the fitted dose curve at least 0.9, where 1 is the maximum). In a few lines: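 Interaction of Nurr1 with RXRα read as reconstituted reporter fluorescence in a HEK293T fragment-complementation system, 8 h post-treatment; increase over DMSO baseline analysed.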

Assay [9] deals with Peroxisome proliferator-activated receptor gamma (Homo sapiens) (UniProt P37231). In words: OT_PPARg_PPARgSRC1_1440: Odyssey Thera (OT) 24-hour Protein-Complementation Assay for Peroxisome Proliferator-activated Receptor Gamma/ SRC-1 Co-activator (AID 2283388; active = hit-call score of the fitted dose curve at least 0.9, where 1 is the maximum;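 note: nuclear to cytoplasmic ratio of reconstituted Venus YFP fluorescence in fixed imaged cells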). In a few lines:
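Cells carrying the PPARg/SRC-1 fragment-complementation reporter receive compound for 24 hours, are fixed and counterstained with Draq5, then imaged. Increased nuclear relative to cytoplasmic YFP fluorescence above DMSO baseline indicates binding activity.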

The nature of assay [10]: CEETOX_H295R_11DCORT: CeeTox H295R High-throughput Steroidogenesis Assay for 11-Deoxycortisol (11DCORT) (AID 2283432).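 For AC50: 11-deoxycortisol secreted into the medium measured by LC-MS/MS.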 Particulars: actives raise or lower the signal. The gist of the method: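 Human adrenal H295R cells were prestimulated with 10 uM forskolin for 48 h, then exposed to test chemical (0.1% DMSO final) for 48 h. Medium 11-deoxycortisol was quantified by MTBE extraction and HPLC-MS/MS; bidirectional fitting relative to DMSO.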

A short description of assay [11]: CEETOX_H295R_OHPREG: CeeTox H295R High-throughput Steroidogenesis Assay for OH-Pregnenolone (OHPREG) (AID 2283434). Particulars: actives raise or lower the signal. The gist of the method:
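H295R, 10 uM forskolin pre-stim 48 h; test chemical 48 h, 0.1% DMSO final. MTBE extraction, reverse-phase C18 HPLC-ESI+ MS/MS of medium. Gain/loss vs DMSO; viability by MTT in same wells.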

Assay [12] can be described thus: CEETOX_H295R_ANDR: CeeTox H295R High-throughput Steroidogenesis Assay for Androstenedione (ANDR) (AID 2283436). Conditions: actives raise or lower the signal. In a few lines:
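48 h chemical exposure, H295R cells, DMEM/F12 + ITS+ and Nu-Serum. Medium androstenedione: MTBE extraction, C18 reverse-phase HPLC, ESI+ MS/MS. Fit bidirectional vs DMSO; MTT viability in same wells.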

Assay [13] is described as follows: CEETOX_H295R_CORTIC: CeeTox H295R High-throughput Steroidogenesis Assay for Corticosterone (CORTIC) (AID 2283437).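 Note: corticosterone secreted into medium quantified by mass spectrometry.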 Particulars: actives raise or lower the signal. In a few lines: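 48 h forskolin (10 uM) prestim, then 48 h chemical exposure, final DMSO 0.1%. Readout: corticosterone in medium by LC-MS/MS after MTBE extraction. Gain/loss fit vs DMSO; MTT viability in same wells.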

Assay [14] can be described thus: CEETOX_H295R_CORTISOL: CeeTox H295R High-throughput Steroidogenesis Assay for Cortisol (AID 2283438). Conditions: actives raise or lower the signal. The gist of the method:
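Cortisol measured by HPLC-MS/MS after MTBE extraction of medium from H295R cells exposed 48 h to chemical (0.1% DMSO), following 48 h prestimulation with 10 uM forskolin. Viability assessed by MTT in the same wells.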

The nature of assay [15]: CEETOX_H295R_DOC: CeeTox H295R High-throughput Steroidogenesis Assay for DOC (AID 2283439). Particulars: actives raise or lower the signal. The gist of the method:
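11-Deoxycorticosterone quantified in medium by MTBE extraction and HPLC-MS/MS after 48 h chemical exposure (0.1% DMSO) of forskolin-primed (10 uM, 48 h) H295R cells. Same-well MTT viability; data fitted bidirectionally against DMSO.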

Assay [16] can be described thus: CEETOX_H295R_ESTRADIOL: CeeTox H295R High-throughput Steroidogenesis Assay for Estradiol (AID 2283440).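 Note: estradiol secreted into medium quantified by LC-MS/MS after dansyl derivatisation.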 Conditions: actives raise or lower the signal. In a few lines: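 Readout is estradiol in conditioned medium, quantified by reverse-phase HPLC-MS/MS against a 7-point standard curve. Cells: H295R, forskolin-stimulated, then dosed 48 h in 0.1% DMSO; activity fitted in both directions relative to DMSO.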

The nature of assay [17]: CEETOX_H295R_ESTRONE: CeeTox H295R High-throughput Steroidogenesis Assay for Estrone (AID 2283441). Particulars: actives raise or lower the signal. In a few lines: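 Estrone secreted into medium quantified by LC-MS/MS after dansyl chloride derivatization, following 48 h chemical exposure (0.1% DMSO final) of forskolin-prestimulated (10 uM, 48 h) H295R cells; gain or loss fitted against DMSO; MTT viability in same wells.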

A short description of assay [18]: CEETOX_H295R_PROG: CeeTox H295R High-throughput Steroidogenesis Assay for Progesterone (PROG) (AID 2283442).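 For AC50: human H295R adrenal cells primed with 10 µM forskolin before dosing.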 Particulars: actives raise or lower the signal. The gist of the method:
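Measured analyte is progesterone secreted by H295R cells at 48 h of chemical treatment, following 10 uM forskolin priming. Quantitation used HPLC-MS/MS against a 7-point standard curve; cytotoxicity was checked by MTT absorbance.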

Read-out in assay [19]: Tumor necrosis factor receptor superfamily member 6 (Homo sapiens) (UniProt P25445)
In words: LTEA_HepaRG_FAS: Life Technologies and Expression Analysis (LTEA) Assay for Fas cell surface death receptor (FAS) using HepaRG (AID 2283447). Conditions: mRNA level, 48 h; actives raise or lower the signal. In a few lines:
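Differentiated HepaRG cells in serum-free induction medium were exposed 48 h to 8 half-log concentrations up to 100 uM in 0.5% DMSO, in duplicate. FAS mRNA was measured by qRT-PCR normalised to ACTB, GAPDH and POLR2A; bidirectional fit versus DMSO.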

Read-out in assay [20]: Cyclin D2 (CCND2), CCND2 (gene 894)
As to the kind of experiment: LTEA_HepaRG_CCND2: Life Technologies and Expression Analysis (LTEA) Assay for Cyclin D2 (CCND2) using HepaRG (AID 2283449).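 Note: CCND2 transcript measured by TaqMan qRT-PCR and normalised to three housekeeping genes.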 Particulars: mRNA level, 48 h; actives raise or lower the signal. In a few lines: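 HepaRG, 48 h dosing, 8-pt half-log curve from 100 uM, 0.5% DMSO; duplicate wells. Readout: CCND2 transcript by microfluidic qRT-PCR, housekeeping-normalised; bidirectional fit vs DMSO baseline.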

Fatty acid synthase (Homo sapiens), sequence (P49327 whole entry, looked up): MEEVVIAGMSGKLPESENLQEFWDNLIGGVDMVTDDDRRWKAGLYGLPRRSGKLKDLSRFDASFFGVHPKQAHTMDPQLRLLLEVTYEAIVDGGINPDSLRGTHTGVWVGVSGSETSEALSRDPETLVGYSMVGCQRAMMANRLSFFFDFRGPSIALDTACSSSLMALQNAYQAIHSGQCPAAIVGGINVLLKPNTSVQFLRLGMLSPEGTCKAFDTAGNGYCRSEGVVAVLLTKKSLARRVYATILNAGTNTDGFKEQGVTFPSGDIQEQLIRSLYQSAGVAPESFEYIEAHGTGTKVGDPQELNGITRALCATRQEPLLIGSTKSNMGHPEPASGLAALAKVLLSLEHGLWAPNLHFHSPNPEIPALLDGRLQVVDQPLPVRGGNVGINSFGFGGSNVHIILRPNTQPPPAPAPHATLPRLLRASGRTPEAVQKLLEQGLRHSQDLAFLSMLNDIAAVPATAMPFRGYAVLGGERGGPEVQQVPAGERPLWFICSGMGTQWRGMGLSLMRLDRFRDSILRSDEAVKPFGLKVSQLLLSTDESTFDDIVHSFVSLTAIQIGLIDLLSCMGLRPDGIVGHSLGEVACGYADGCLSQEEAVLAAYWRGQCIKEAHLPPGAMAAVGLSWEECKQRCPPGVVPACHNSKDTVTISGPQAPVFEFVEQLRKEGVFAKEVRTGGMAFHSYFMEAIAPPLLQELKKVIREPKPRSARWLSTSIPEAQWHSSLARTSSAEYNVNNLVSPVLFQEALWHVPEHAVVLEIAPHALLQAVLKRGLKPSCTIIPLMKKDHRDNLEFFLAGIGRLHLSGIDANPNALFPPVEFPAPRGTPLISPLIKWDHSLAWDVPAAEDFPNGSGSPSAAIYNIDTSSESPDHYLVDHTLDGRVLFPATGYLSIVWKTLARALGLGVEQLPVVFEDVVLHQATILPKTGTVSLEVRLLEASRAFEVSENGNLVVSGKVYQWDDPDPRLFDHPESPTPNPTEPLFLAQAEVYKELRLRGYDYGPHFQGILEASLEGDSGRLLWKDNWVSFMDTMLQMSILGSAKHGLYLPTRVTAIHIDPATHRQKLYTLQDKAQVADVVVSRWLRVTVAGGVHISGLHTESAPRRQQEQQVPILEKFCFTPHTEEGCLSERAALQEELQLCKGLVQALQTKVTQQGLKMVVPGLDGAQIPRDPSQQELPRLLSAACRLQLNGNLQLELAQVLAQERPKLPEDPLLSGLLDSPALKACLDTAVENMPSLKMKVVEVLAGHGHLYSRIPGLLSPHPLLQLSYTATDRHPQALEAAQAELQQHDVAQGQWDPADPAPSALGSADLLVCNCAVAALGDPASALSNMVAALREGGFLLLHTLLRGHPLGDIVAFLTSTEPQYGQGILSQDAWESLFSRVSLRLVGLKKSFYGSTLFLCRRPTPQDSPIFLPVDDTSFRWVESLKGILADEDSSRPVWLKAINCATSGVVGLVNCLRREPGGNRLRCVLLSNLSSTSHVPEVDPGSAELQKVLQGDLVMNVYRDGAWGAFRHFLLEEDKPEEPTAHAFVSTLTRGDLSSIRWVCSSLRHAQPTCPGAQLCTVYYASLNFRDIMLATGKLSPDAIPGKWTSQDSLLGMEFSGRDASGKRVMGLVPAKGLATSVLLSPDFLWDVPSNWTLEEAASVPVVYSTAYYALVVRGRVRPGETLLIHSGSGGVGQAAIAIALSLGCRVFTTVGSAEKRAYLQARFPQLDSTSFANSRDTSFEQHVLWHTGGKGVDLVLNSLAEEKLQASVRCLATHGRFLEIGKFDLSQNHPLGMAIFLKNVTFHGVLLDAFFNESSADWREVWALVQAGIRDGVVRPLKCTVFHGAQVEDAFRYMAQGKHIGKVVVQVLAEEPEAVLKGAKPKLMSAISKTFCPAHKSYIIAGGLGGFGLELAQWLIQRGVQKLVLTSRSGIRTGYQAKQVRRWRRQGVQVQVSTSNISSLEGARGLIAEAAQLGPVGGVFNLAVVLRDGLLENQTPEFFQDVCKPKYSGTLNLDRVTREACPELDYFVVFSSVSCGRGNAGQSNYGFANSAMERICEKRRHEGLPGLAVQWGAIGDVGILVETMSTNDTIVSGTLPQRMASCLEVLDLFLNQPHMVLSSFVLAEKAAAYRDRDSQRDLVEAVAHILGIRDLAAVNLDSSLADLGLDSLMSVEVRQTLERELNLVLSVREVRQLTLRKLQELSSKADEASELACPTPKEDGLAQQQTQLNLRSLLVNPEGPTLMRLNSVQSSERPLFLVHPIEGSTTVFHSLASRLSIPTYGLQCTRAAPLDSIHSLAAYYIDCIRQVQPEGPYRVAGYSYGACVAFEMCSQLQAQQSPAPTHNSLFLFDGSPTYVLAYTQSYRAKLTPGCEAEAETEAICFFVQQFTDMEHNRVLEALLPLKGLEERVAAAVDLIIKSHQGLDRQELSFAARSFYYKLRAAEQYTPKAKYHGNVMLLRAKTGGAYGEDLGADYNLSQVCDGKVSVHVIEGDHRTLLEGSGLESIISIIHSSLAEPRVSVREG
Retinoic acid receptor RXR-alpha (Homo sapiens), sequence (P19793 whole entry, looked up, the tested form may be a part): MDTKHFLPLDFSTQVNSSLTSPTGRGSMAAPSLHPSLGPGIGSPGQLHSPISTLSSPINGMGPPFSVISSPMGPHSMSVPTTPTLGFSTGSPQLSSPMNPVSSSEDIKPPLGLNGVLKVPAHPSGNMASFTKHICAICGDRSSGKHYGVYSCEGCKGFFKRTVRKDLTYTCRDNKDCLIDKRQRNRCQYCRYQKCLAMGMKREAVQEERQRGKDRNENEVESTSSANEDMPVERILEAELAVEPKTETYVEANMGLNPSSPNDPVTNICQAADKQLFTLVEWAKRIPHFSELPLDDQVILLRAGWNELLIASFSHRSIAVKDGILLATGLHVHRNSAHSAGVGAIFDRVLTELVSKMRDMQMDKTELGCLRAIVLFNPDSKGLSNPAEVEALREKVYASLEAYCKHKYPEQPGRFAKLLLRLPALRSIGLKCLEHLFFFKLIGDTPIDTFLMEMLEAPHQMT
Peroxisome proliferator-activated receptor gamma (Homo sapiens), sequence (P37231 whole entry, looked up, the tested form may be a part): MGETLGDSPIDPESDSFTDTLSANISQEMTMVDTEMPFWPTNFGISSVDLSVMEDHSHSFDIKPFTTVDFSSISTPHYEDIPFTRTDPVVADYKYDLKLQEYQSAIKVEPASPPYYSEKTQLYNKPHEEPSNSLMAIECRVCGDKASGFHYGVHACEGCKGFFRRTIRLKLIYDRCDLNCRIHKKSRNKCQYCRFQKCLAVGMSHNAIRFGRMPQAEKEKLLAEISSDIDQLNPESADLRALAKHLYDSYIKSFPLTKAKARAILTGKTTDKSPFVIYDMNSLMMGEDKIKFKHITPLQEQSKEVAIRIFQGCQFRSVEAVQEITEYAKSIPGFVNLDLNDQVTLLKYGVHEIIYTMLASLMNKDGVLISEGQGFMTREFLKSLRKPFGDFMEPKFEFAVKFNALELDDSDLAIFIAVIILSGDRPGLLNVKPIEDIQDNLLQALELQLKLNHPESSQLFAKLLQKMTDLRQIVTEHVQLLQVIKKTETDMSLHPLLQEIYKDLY

In the case of `CCCCCCCCn1sccc1=O`, the AC50 was 12 µM (active) in assay [1]; 75.1 µM (active) in assay [3]; 83.7 µM (active) in assay [5]; 85.6 µM (active) in assay [6]; 88.9 µM (active) in assay [7]. In addition, the compound was classed as inactive in [2] and in assay [4].
`O=C(Nc1ccccc1)c1ccccc1I`: the compound was called inactive in assay [8], in [2], in assay [9], in assay [12], in [13] and in assay [14]. The call in assay [16], in [17], in assay [19], in assay [20], in assay [4] and in assay [6] was inactive. Also, the AC50 in assay [10] was 27.8 µM (active); in assay [11] it was 32.3 µM (active); in [15], 25.7 µM (active); in assay [18], 7.28 µM (active); in assay [3] it was 13.2 µM (active); in assay [5], 22 µM (active). In [7], the AC50 was 50 µM (active).
For the compound `CO[C@@H]1[C@H](OC(=O)NC(=O)CCl)CC[C@]2(CO2)[C@H]1[C@@]1(C)O[C@@H]1CC=C(C)C`, the result in assay [8], in [2], in assay [9], in [3], in assay [20] and in [4] was inactive. Also, the result in assay [5], in assay [6] and in assay [7] was inactive.
Regarding `Cn1cc(-c2ccccc2)c(=O)c(-c2cccc(C(F)(F)F)c2)c1`, the call in [8], in assay [2], in [10], in [11], in assay [13] and in assay [14] was inactive. For the same compound, the result in assay [15], in assay [18], in [20], in assay [5] and in [7] was inactive. Besides, the AC50 in assay [3] is 9.92 µM (active); in [4], 63.8 µM (active).
On to `O=C1CCCO1`, for which the call in assay [8], in assay [2], in [9], in assay [3], in assay [20] and in [4] was inactive. The call in [5], in assay [6] and in assay [7] was inactive. For the same compound, the concentration at half-maximal activity (AC50) in assay [19] is 50 µM (active).
